Among all 360,000 compounds or so, about 1,800 (0.5%) were called active. Only a selection was taken, and actives are over-represented in it overall. Values without a mark were called inactive.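 How the source made its calls: active means mean inhibition of at least 75% with every replicate also reaching 75%; inconclusive means mean inhibition at least 75% but some replicate below; inactive means mean inhibition below 75%.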
Test: Shn3 3'UTR reporter decrease in osteoblasts – cell-based, Clone20 osteoblasts, firefly luciferase, set 2, Schnurri-3 inhibitor project, primary screen (AID 588674);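 further: 0% = median of neutral control wells and 100% = pilot-screen positive control compound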
Conditions: Clone20 osteoblast Shn3 3'UTR firefly luciferase, 24 h; at 12.5 µM; hits give high values

| SMILES | inhibition |
| --- | --- |
| Cc1c(Cl)c([N+](=O)[O-])nn1Cc1ccc(C(=O)N/N=C\c2cc(Cl)ccc2O)o1 | 92.8% (active) |
| CCOC(=O)c1c(C)[nH]c2c1-c1ccccc1C(=O)C2=O | 95.4% (active) |
| CCOC(=O)c1c(C)[nH]c(C)c1S(=O)(=O)NCCCc1ccco1 | 6.75% |
| O=C(NCC1CCCCC1)c1cc(S(=O)(=O)N2CCCCC2)ccc1N1CCOCC1 | -9.53% |
| O=C(CCS(=O)(=O)c1ccc2c(c1)NC(=O)CS2)NCc1ccccc1Cl | -18.1% |
| CC1COC2C(O1)N(S(C)(=O)=O)CCN2S(C)(=O)=O (configuration not stated) | 1.27% |
| CC1(C(=O)NS(=O)(=O)Cc2cccc(Cl)c2)CCN1C(=O)Cc1ccc(Cl)cc1Cl (configuration not stated) | 18.9% |
| CCc1ccc(N2CC(O)=C(c3nc4ccccc4c(=O)[nH]3)C2=N)cc1 | -17% |
| CN(C)S(=O)(=O)c1cccc(NC(=O)COC(=O)C2(c3ccccc3F)CCCC2)c1 | 12.1% |
| CCNc1nc(NCC)nc(N(C)n2cnnc2)n1 | 4.63% |
| CCCCN1CC(N2CCN(Cc3cccc(C)c3)CC2)CS1(=O)=O (configuration not stated) | 4.01% |
| Cc1cccc(NC(=O)CCN2CC(C)CC(C)C2)c1 (configuration not stated) | 15.6% |
| Cc1ccc(-n2c(SCC(=O)N/N=C/C=C/c3ccccc3[N+](=O)[O-])nc3ccccc3c2=O)cc1 | 1.32% |
| COc1ccc(-c2csc3ncnc(N4CCN(S(=O)(=O)c5ccccc5C#N)CC4)c23)cc1 | -3.1% |
| O=C(Nc1ccc(Cl)c(C(F)(F)F)c1)C1Cc2c(-c3ccccc3Oc3ccccc3)ccnc2O1 (configuration not stated) | 17.7% |
| CC(c1ccco1)N(C(=O)c1ccc(S(=O)(=O)N2CCCCC2)cc1)c1ccccn1 (configuration not stated) | 13.4% |
| CCNC(=S)N1CCN(c2ncccn2)CC1 | -18.4% |
| O=c1[nH]c2cccnc2n(CCNc2ncc(C(F)(F)F)cc2Cl)c1=O | 2.77% |
| CC1CN(c2nc(-c3ccccc3)nnc2-c2ccccc2)CC(C)O1 (configuration not stated) | 21% |
| Cn1c(SCC(=O)N2CCCc3ccccc32)nc2ccccc2c1=O | 86.2% (active) |
| Cc1ccc(-n2c(=O)c(C#N)cc3c(=O)n4ccccc4nc32)cc1C | 6.55% |
| CC(=O)N1CCCc2cc(S(=O)(=O)CCC(=O)N3CCN(c4ccccc4)CC3)ccc21 | -3.7% |

| SMILES | inhibition |
| --- | --- |
| COc1ccccc1NC(=O)COC(=O)Cc1ccc(S(=O)(=O)N2CCCCC2)s1 | -14.6% |
| CCCCCCNC(=O)O[C@H]1CN(C(=O)OC(C)C)N(C(=O)OC(C)C)[C@@H]2CN(S(=O)(=O)c3ccc(C)cc3)C[C@]12O | -14.9% |
| Cc1ccc(/C=N/NC(=O)C2=NNC(c3ccccc3)(c3ccccc3)C2)c(O)c1 | 88.2% (active) |
| Cc1cccc(N2CCN(C(c3ccccc3)c3nnnn3CC3CCCO3)CC2)c1C (configuration not stated) | 20.4% |
| NC(c1ccccc1)c1csc(NC(=O)Nc2cccc(C(F)(F)F)c2)n1 (configuration not stated) | 23% |
| CCOC(=O)/C(=C\c1ccc([N+](=O)[O-])cc1)C(=O)c1cc(C(C)=O)c(Nc2ccccc2)s1 | 97.8% (active) |
| CCOC(=O)c1c(C)[nH]c(C(=O)OCC(=O)c2ccc(OC)cc2OC)c1C | -19.1% |
| Cc1nn(Cc2ccccc2Cl)c(C)c1NC(=O)Cn1nc([N+](=O)[O-])c(Cl)c1C | 3.56% |
| CCn1c(NCCc2ccc(OC)c(OC)c2)nc2c1c(=O)n(C)c(=O)n2C | 63.1% |
| OCc1n[nH]c(CO)n1 | -14.1% |
| COc1ccc(OC)c(NC(=O)c2cc(-c3cc(F)ccc3OCC3CCCO3)n[nH]2)c1 (configuration not stated) | 86.3% (active) |
| O=C(N/N=C\c1ccc(Br)cc1)c1ccc(Cn2cccn2)o1 | -11.5% |
| CCOC(=O)c1cc(-c2ccccc2C)n(Cc2cc(C)no2)n1 | 4.57% |
| COC(=O)Cc1ccc(OC2(C)CCN(Cc3ccc4c(c3)OCCO4)C2)cc1 (configuration not stated) | -22.2% |
| COc1ccccc1OCCNc1cc(N2CCOCC2)ccc1[N+](=O)[O-] | 40.1% |
| CCn1nc(C)c(CNC(=O)C2CCC(=O)N(Cc3cccc(F)c3)C2)c1C (configuration not stated) | -6.25% |
| COc1ccc(CC(N)c2csc(NC(=O)NC(c3ccccc3)c3ccccc3)n2)cc1 (configuration not stated) | 80.7% |
| COc1ccccc1C(=O)Nc1ccnn1C1CCN(C(=O)C(C)(C)C)CC1 | -5.61% |
| Cc1cccc(-n2ncc3c(=O)[nH]c(SCC(=O)Nc4cc(C)on4)nc32)c1 | -22.6% |
| Cc1cc(C)n(CCC(=O)N2CCN(S(=O)(=O)c3ccc(C)c(C)c3)CC2)n1 | -21.5% |
| Cc1ccccc1C(=O)N1CCN(c2ccc(NC(=O)c3cccs3)cc2)CC1 | 23.5% |
| COc1ccc(CCNc2cc(N3CCN(C(=O)c4ccccc4OC)CC3)ccc2[N+](=O)[O-])cc1OC | 88.7% (active) |

| SMILES | inhibition |
| --- | --- |
| CC(C)Cn1cnc2c(SCc3ccc(Cl)cc3)nc(N)nc21 | 11.7% |
| COc1cccc(/C=N/Nc2cc(C)nc(-c3ccccc3O)n2)c1O | 86.9% (active) |
| COc1ccc(C)cc1-n1nnnc1SCC(=O)c1cc(C)n(Cc2ccco2)c1C | 3.21% |
| COc1ccc2c(c1)c(=Cc1ccc(N(C)C)cc1)c1cc(-c3ccccc3)[n+](C)n12 | 92.6% (active) |
| COC(=O)C1C(=O)c2c([nH]c(C(=O)OCCSC)c2C)CC1C (configuration not stated) | -58.5% |
| O=C(NCCOc1ccccc1)c1ccccc1F | -74.7% |
| COc1ccccc1C(=O)NC(=S)Nc1ccc(N2CCOCC2)cc1 | -4.89% |
| Cc1occc(=O)c1OCc1ccc(F)cc1 | -22.9% |
| CC(=O)Nc1ccc(N2C(=O)CCC2=O)cc1C | -1.51% |
| O=C(CSc1cccc2cccnc12)N/N=C/c1cccnc1 | 20.8% |
| Cc1ccc(C)c(Cn2nnc3c(=O)[nH]c(C(=O)Nc4ccc(F)cc4)nc32)c1 | 6.9% |
| CC(=O)Nc1c2c(nn1-c1cccc(C)c1)CSC2 | -0.825% |
| COc1ccc(-c2c(C#Cc3ccsc3)c3cc(-c4ccc(CN5CCOCC5)cc4)ccc3n2C)cc1 | 10.2% |
| COCc1c(C(=O)N/N=C\c2cccnc2)nnn1-c1nonc1N | 9.7% |
| COC(c1ccccc1)(c1ccccc1)C(Oc1nc(C)cc(C)n1)C(=O)O (configuration not stated) | 5.7% |
| CNC(=O)c1nnn(-c2ccccc2)c1C(=O)NC | -6.31% |
| Cc1ccc(-c2nn(-c3ccc(F)cc3)cc2C(=O)NCC(c2cccs2)N2CCOCC2)cc1 (configuration not stated) | 13.6% |
| Cc1cccc(-n2ncc(Cl)c(Cl)c2=O)c1 | 94.3% (active) |
| CCOc1ccc(-n2c(O)c(/C=N/Nc3nc(C)cc(C)n3)c3ccccc3c2=O)cc1 | 90.6% (active) |
| CC(C)(CNC(=O)c1ccc(Cl)c(S(=O)(=O)N2CCc3ccccc3C2)c1)N1CCOCC1 | 82.5% (active) |
| Cc1ccc(C)c(S(=O)(=O)N2CCN(CC(=O)Nc3ccc([N+](=O)[O-])cc3)CC2)c1 | 5.73% |
| CCCOc1ccc(F)cc1-c1cc(C(=O)Nc2ccc(F)cc2)[nH]n1 | 20% |

| SMILES | inhibition |
| --- | --- |
| CCc1ccc(NC2Nc3cc(C)nn3S2)cc1 (configuration not stated) | -59% |
| Cn1c2ccc(F)cc2c2nnc(NN)nc21 | -1.82% |
| COc1c(C=O)c(CCN(C)C(=O)c2ccc(F)cc2)cc2c1OCO2 | -0.0815% |
| CCCOC(=O)c1[nH]c2c(c1C)C(=O)CC(c1cc(OC)c(OC)c(OC)c1)C2 (configuration not stated) | 83.2% (active) |
| COc1ccc(CC(N)c2csc(NC(=O)Nc3ccc(C(C)C)cc3)n2)cc1 (configuration not stated) | 96.6% (active) |
| COc1cccc(CN(C)CC(=O)Nc2sc3c(c2C#N)CCC3)c1 | -22.6% |
| C[C@H](NC(=O)CC[C@H]1O[C@@H](n2ccc(=O)[nH]c2=O)[C@H](O)[C@@H]1O)c1cccc2ccccc12 | -13% |
| O=C(Cn1cc(C(=O)C2CC2)c2ccccc21)Nc1ccccc1Cl | 87.4% (active) |
| C/C=C(/C)C(=O)OC1Cc2c(ccc3ccc(=O)oc23)OC1(C)C (configuration not stated) | 17.3% |
| Fc1cccc(Cc2c(-c3ccc(Cl)cc3)nc3ccc(Cl)cn23)c1 | -13.4% |
| COc1ccc(NC(=O)CN2C(=O)NC(C)(c3ccccc3)C2=O)cn1 (configuration not stated) | -47.7% |
| Cc1ccccc1NC(=O)Cc1nc(COC(=O)C(C)(C)Oc2ccc(Cl)cc2)cs1 | -2.77% |
| Cc1cc(-n2nc(C)cc2C)n2ncc(-c3ccccc3)c2n1 | -43% |
| O=C(CCl)Nc1ccc(Sc2ccc(NC(=O)CCl)cc2)cc1 | 96.4% (active) |
| Oc1ccc2ccccc2c1N=Nc1nccs1 | 93.2% (active) |
| O=C(CCS(=O)(=O)c1ccccc1)NC1CCCC1 | -23.2% |
| Cc1ccsc1C(=O)N[C@@H](C)c1nnc2ccccn12 | 1.01% |
| O=C(O)CSc1nccn1-c1cccc(Cl)c1 | -5.11% |
| C/C(=N\NC(=O)c1ccccc1F)c1ccccn1 | 94.8% (active) |
| C[C@H]1CN([C@@H](C)CO)C(=O)CCCn2cc(nn2)CO[C@@H]1CN(C)S(=O)(=O)c1cccs1 | -17.2% |
| COc1ccc(-c2cc(C(F)(F)F)n3nc(C(=O)N4CCOCC4)c(Cl)c3n2)cc1 | 6.42% |

— PubChem BioAssay AID588674 (Broad Institute, 2011)
